Results: PMC4336329 (PLoS ONE, 2015)
In all, about 310,000 compounds went through this assay and about 14,000 (4.5%) showed an effect of 50% or more. Effects have a minus sign here. Only a selection was taken, and strong results are over-represented in it overall.

Target: human ether-à-go-go-related gene (hERG) potassium channel (human, UniProt Q12809)
Assay: primary screen, population patch clamp on CHO cells stably expressing hERG; higher = less effect of the substance
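Also: peak tail current of the secondary pulse compared with the same well before compound.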

Sequence of human ether-à-go-go-related gene (hERG) potassium channel (Q12809 whole entry, looked up): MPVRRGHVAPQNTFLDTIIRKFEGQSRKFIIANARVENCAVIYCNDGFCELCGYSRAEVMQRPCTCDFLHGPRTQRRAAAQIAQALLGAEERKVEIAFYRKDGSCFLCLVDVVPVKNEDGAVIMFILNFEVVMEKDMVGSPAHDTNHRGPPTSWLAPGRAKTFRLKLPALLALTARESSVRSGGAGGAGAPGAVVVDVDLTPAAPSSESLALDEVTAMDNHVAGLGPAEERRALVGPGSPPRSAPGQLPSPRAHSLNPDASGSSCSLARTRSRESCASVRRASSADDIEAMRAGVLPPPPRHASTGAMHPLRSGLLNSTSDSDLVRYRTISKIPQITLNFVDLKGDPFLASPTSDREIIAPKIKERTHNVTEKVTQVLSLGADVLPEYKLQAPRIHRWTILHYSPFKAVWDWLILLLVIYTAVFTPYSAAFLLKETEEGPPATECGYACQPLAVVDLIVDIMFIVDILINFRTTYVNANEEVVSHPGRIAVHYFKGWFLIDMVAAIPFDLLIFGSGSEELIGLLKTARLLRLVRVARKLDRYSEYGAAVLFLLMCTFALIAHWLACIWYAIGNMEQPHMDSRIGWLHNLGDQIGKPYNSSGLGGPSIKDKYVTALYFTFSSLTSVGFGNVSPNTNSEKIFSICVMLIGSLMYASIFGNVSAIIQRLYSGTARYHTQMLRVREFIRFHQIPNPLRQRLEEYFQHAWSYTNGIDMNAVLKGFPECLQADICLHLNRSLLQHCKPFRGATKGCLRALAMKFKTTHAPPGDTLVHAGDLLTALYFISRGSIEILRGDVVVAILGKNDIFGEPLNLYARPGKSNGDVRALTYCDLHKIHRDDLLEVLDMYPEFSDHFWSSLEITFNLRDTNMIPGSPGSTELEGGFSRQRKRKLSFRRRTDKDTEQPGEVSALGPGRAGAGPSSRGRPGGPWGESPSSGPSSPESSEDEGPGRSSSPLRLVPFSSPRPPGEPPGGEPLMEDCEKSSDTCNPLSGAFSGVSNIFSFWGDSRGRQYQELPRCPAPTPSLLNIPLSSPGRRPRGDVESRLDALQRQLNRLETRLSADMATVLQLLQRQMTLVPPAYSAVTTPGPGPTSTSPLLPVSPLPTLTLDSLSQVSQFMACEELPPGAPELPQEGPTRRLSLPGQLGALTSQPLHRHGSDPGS

Compared with `CC(C)(C)NC(=O)CN(C(=O)C1CSC(=O)C1)c1ccccc1F` (centres unmarked), `CCOC(=O)N1CCC(NC(=O)CC2C(=O)NCCN2Cc2ccccc2F)CC1` (centres unmarked) is higher in “hERG current change (%, negative = inhibition) at 10uM” value: -0.923% for the first, 11.8% for the second.

Going from `Cc1ccc(S(=O)(=O)NNC(=O)c2ccoc2C)cc1` to `Cc1occc1C(=O)NNS(=O)(=O)c1ccc(Cl)cc1`, the “hERG current change (%, negative = inhibition) at 10uM” value rises from -70.6% to 7.64%.

Going from `Cc1occc1C(=O)NNS(=O)(=O)c1ccc([N+](=O)[O-])cc1` to `CC1=CC(=O)C=C(C)C1=NOC(=O)c1cccc([N+](=O)[O-])c1`, the “hERG current change (%, negative = inhibition) at 10uM” value falls from 10.5% to 9.59%.

Going from `O=C(CCc1ccccc1)NNC(=O)c1ccco1` to `C=CCN1CCN(C(=O)CCc2ccccc2)CC1`, the “hERG current change (%, negative = inhibition) at 10uM” value rises from 5.99% to 13.8%.

Going from `COc1ccc(C(=O)C2CCCN(C(=O)Cn3cncn3)C2)cc1OC` (centres unmarked) to `COc1cccc(C(=O)C2CCCN(Cc3ccc(OC)c(Cn4cncn4)c3)C2)c1` (centres unmarked), the “hERG current change (%, negative = inhibition) at 10uM” value falls from 21.6% to -58.6%.

Going from `COc1ccc(CN2CCCC(C(=O)c3ccc(Cl)cc3)C2)cc1Cn1cncn1` (centres unmarked) to `COc1cccc(C(=O)C2CCCN(Cc3ccc4nonc4c3)C2)c1` (centres unmarked), the “hERG current change (%, negative = inhibition) at 10uM” value rises from -78% to -48.5%.

Going from `COc1ccc(CN2CCN(CC=C(C)C)C(CCO)C2)cc1Cn1cncn1` (centres unmarked) to `CN1CCN(Cc2nc3ccccc3n2C)CC1CCO` (centres unmarked), the “hERG current change (%, negative = inhibition) at 10uM” value rises from -0.719% to 3.83%.

Compared with `O=C1CNC(=O)/C(=C\c2ccccc2)N1`, `Cc1[nH]n(-c2cccc(Cl)c2)c(=O)c1-c1ccccc1` is higher in “hERG current change (%, negative = inhibition) at 10uM” value: 11.8% for the first, 17.1% for the second.

Going from `O=C(CNC(=O)c1ccc(Oc2ccccc2)cc1)OC1CCCCC1=O` (centres unmarked) to `COc1ccc(C(=O)NCC(=O)OC2CCCCC2=O)cc1` (centres unmarked), the “hERG current change (%, negative = inhibition) at 10uM” value rises from -72.2% to -13.5%.

Compared with `COc1cc(OC)cc(C(=O)NCC(=O)OC2CCCCC2=O)c1` (centres unmarked), `COC(=O)C(C)Oc1ccc2c3c(c(=O)oc2c1)CCCCC3` (centres unmarked) is lower in “hERG current change (%, negative = inhibition) at 10uM” value: -27.6% for the first, -59.2% for the second.

Going from `Cc1ccccc1OC1C(=O)N(CC2CCCO2)C1c1ccc2c(c1)OCO2` (centres unmarked) to `O=C1C(Oc2ccc(Cl)cc2)C(c2ccc3c(c2)OCO3)N1CC1CCCO1` (centres unmarked), the “hERG current change (%, negative = inhibition) at 10uM” value rises from -55.8% to -28.3%.

First: COc1ccc(CCN2C(=O)C(Oc3ccccc3C)C2c2ccc3c(c2)OCO3)cc1 (centres unmarked)
Second: COc1cccc(-n2c(O)c(C=NCc3ccccn3)c3ccccc3c2=O)c1
The “hERG current change (%, negative = inhibition) at 10uM” value of the first is lower: -42.3% for the first, -26.2% for the second.

Going from `CCc1nc(NCCN2CCOCC2)c(C#N)c2c1CCCC2` to `Cc1c(C(=O)NCCN2CCOCC2)oc2ccc(Br)cc12`, the “hERG current change (%, negative = inhibition) at 10uM” value rises from -37.2% to -15%.

First: CCN1CCN(CCCNC(=O)C2CCN(c3nnc(-n4cccc4)s3)CC2)CC1
Second: CCC1CCCCN1CCCNC(=O)C1CCN(c2nnc(-n3cccc3)s2)CC1 (centres unmarked)
The “hERG current change (%, negative = inhibition) at 10uM” value of the first is higher: -3.56% for the first, -18.7% for the second.

Going from `CC1CCCCN1CCCNC(=O)C1CCN(c2nc3ccccc3o2)CC1` (centres unmarked) to `CC1CCCCN1CCCNC(=O)C1CCN(c2nnc(-n3cccc3)s2)CC1` (centres unmarked), the “hERG current change (%, negative = inhibition) at 10uM” value falls from -1.61% to -27.1%.

Compared with `CCOc1ccc(NCc2cccn2-c2nnc(N3CCC(C(=O)NCCCN4CC(C)CC(C)C4)CC3)s2)cc1` (centres unmarked), `CCOc1ccc(NCc2cccn2-c2nnc(N3CCC(C(=O)NCCCN4C(C)CCCC4C)CC3)s2)cc1` (centres unmarked) is lower in “hERG current change (%, negative = inhibition) at 10uM” value: -66.2% for the first, -69.3% for the second.

First: CCOc1ccc(CCNC(=O)C2CCN(c3nnc(-n4cccc4)s3)CC2)cc1OCC
Second: CCOc1ccc(CCNC(=O)C2CCN(c3nnc(-n4cccc4)s3)CC2)cc1
The “hERG current change (%, negative = inhibition) at 10uM” value of the first is lower: -35.7% for the first, -0.834% for the second.

First: Cc1ccc(C)n1-c1nnc(N2CCC(C(=O)NCCCN3CC(C)CC(C)C3)CC2)s1 (centres unmarked)
Second: CC1CC(C)CN(CCCNC(=O)C2CCN(c3nnc(-n4cccc4)s3)CC2)C1 (centres unmarked)
The “hERG current change (%, negative = inhibition) at 10uM” value of the first is higher: -17.7% for the first, -28.3% for the second.

First: CCOc1ccc(NCc2cccn2-c2nnc(N3CCC(C(=O)NCCCN4CCCCC4C)CC3)s2)cc1 (centres unmarked)
Second: CCOc1ccc(NCc2cccn2-c2nnc(N3CCC(C(=O)NCCCN4CCCCC4CC)CC3)s2)cc1 (centres unmarked)
The “hERG current change (%, negative = inhibition) at 10uM” value of the first is higher: -53.8% for the first, -68% for the second.

First: COC(=O)c1ccccc1NC(=O)N1CCN(S(=O)(=O)c2ccc(Cl)cc2)CC1
Second: Cc1ccc(S(=O)(=O)N2CCN(Cc3nc4ccccc4n3C)CC2)cc1
The “hERG current change (%, negative = inhibition) at 10uM” value of the first is higher: 7.58% for the first, -53.5% for the second.

First: O=C(Nc1ncccc1Cl)C(Sc1ccccc1)c1ccccc1 (centres unmarked)
Second: Cc1c(NC(=O)COc2ccccc2Cl)c(=O)n(-c2ccccc2)n1C
The “hERG current change (%, negative = inhibition) at 10uM” value of the first is higher: 8.58% for the first, -4.59% for the second.

First: CCOC(=O)c1nn(-c2ccc(C)cc2)cc1C(=O)c1ccccc1
Second: O=C(COC(=O)c1cccc(Cl)c1)Nc1cc(Cl)ccc1Oc1ccccc1
The “hERG current change (%, negative = inhibition) at 10uM” value of the first is lower: -9.04% for the first, 15.1% for the second.

Going from `COc1cc(CNc2ccc(N3CCOCC3)c(C(=O)O)c2)ccc1OCC(N)=O` to `COc1cc2cc(C(=O)N3CCN(c4ccccc4OC)CC3)[nH]c2cc1OC`, the “hERG current change (%, negative = inhibition) at 10uM” value rises from -6.95% to 24.5%.

Going from `CCOc1ccc(S(=O)(=O)NCc2ccccc2)cc1C(N)=O` to `CCOc1ccccc1OCC(=O)Nc1c(C)n(C)n(-c2ccccc2)c1=O`, the “hERG current change (%, negative = inhibition) at 10uM” value falls from 18.9% to -6.05%.

Compared with `O=C(OCC(O)CN1CCCCC1)C12CC3CC(CC(C3)C1)C2` (centres unmarked), `CCOC(=O)C1(Cc2ccccc2)CCCN(CCO)C1` (centres unmarked) is higher in “hERG current change (%, negative = inhibition) at 10uM” value: -16.3% for the first, 6.18% for the second.

Compared with `CCOC(=O)c1cc(C(O)(C(=O)OC)C(F)(F)F)c(/N=C/N(C)C)o1` (centres unmarked), `CCOC(=O)c1sc(=S)n(C)c1C` is higher in “hERG current change (%, negative = inhibition) at 10uM” value: -6.94% for the first, 12% for the second.

Compared with `Cc1cccc(-n2c(C)cc(C(=S)N3CCOCC3)c2C)c1C`, `Cc1ccc(C(=O)NCCCN2CCOCC2)c(Cl)c1` is higher in “hERG current change (%, negative = inhibition) at 10uM” value: -7.9% for the first, 13% for the second.

Going from `CC(=O)C(C)Oc1ccc2c3c(c(=O)oc2c1)CCCC3` (centres unmarked) to `CC(=O)C(C)Oc1ccc2c3c(c(=O)oc2c1)CCCCC3` (centres unmarked), the “hERG current change (%, negative = inhibition) at 10uM” value rises from -12.8% to 2.1%.

Going from `O=C(CSc1nc(C(F)(F)F)cc(=O)[nH]1)Nc1nccs1` to `Cc1cc(NC(=O)CSc2ncnc3c2cnn3-c2ccccc2)no1`, the “hERG current change (%, negative = inhibition) at 10uM” value falls from 18.5% to -10.8%.

Going from `CCc1nn(CCCC(=O)NCc2ccco2)c(=O)c2cc3occc3n12` to `Cc1c(NC(=O)COc2cccc(Cl)c2Cl)c(=O)n(-c2ccccc2)n1C`, the “hERG current change (%, negative = inhibition) at 10uM” value falls from -14% to -71.4%.

First: Cc1ccc(-n2c(O)c(C=NCc3ccccn3)c3ccccc3c2=O)cc1
Second: Cc1cccc(-n2c(O)c(C=NCc3ccccn3)c3ccccc3c2=O)c1
The “hERG current change (%, negative = inhibition) at 10uM” value of the first is higher: -3.79% for the first, -60.9% for the second.

Compared with `COc1ccc(Cl)cc1NC(=S)NCc1cccnc1`, `COc1cccc(N2CCN(C(=S)Nc3ccc(F)cc3)CC2)c1` is higher in “hERG current change (%, negative = inhibition) at 10uM” value: -15.3% for the first, 16.1% for the second.

Compared with `Cc1c(NC(=O)COC(=O)/C=C/c2cccc(Cl)c2)c(=O)n(-c2ccccc2)n1C`, `Cc1c(NC(=O)COC(=O)/C=C/c2cccc(Br)c2)c(=O)n(-c2ccccc2)n1C` is higher in “hERG current change (%, negative = inhibition) at 10uM” value: -58.7% for the first, -15.8% for the second.

Going from `CCOc1ccc(N(CC(=O)Nc2c(C)n(C)n(-c3ccccc3)c2=O)S(=O)(=O)c2ccccc2)cc1` to `Cc1c(NC(=O)CN(c2ccc(F)cc2)S(=O)(=O)c2ccccc2)c(=O)n(-c2ccccc2)n1C`, the “hERG current change (%, negative = inhibition) at 10uM” value rises from -55.2% to -0.664%.

Going from `CCOc1ccc(N(CC(=O)Nc2c(C)n(C)n(-c3ccccc3)c2=O)S(=O)(=O)c2ccc(F)cc2)cc1` to `Cc1c(NC(=O)COC(=O)/C=C/c2ccc(Cl)cc2)c(=O)n(-c2ccccc2)n1C`, the “hERG current change (%, negative = inhibition) at 10uM” value rises from -17.6% to 28.5%.

Compared with `Cc1c(NC(=O)CSc2ncnc3c2cnn3-c2ccccc2)c(=O)n(-c2ccccc2)n1C`, `Cc1c(NC(=O)CSc2ncnc3ccccc23)c(=O)n(-c2ccccc2)n1C` is higher in “hERG current change (%, negative = inhibition) at 10uM” value: -64.1% for the first, -38.8% for the second.

Compared with `Cc1nn(-c2ccccc2)cc1/C=N/O`, `CN(Cc1nc2ccccc2n1C)S(C)(=O)=O` is lower in “hERG current change (%, negative = inhibition) at 10uM” value: 0.476% for the first, -5.28% for the second.

Going from `Cc1ccc(S(=O)(=O)N2CCN(C(=O)CSc3ccccn3)CC2)c(C)c1` to `Cc1ccc(S(=O)(=O)n2c(CN3CCCC(C)C3)nc3ccccc32)cc1` (centres unmarked), the “hERG current change (%, negative = inhibition) at 10uM” value rises from -26.5% to -14.6%.

Going from `Cn1c(CN2CCN(c3ccccc3NS(C)(=O)=O)CC2)nc2ccccc21` to `CN1CCN(Cc2nc3ccccc3n2C)CC1`, the “hERG current change (%, negative = inhibition) at 10uM” value rises from -61.5% to -0.083%.

Going from `COCc1cc(=O)n2[nH]c(-c3cccc(Br)c3)cc2n1` to `Cc1c(C(=O)NC2CCN(Cc3ccccc3)C2)oc2ccc(Br)cc12` (centres unmarked), the “hERG current change (%, negative = inhibition) at 10uM” value falls from -24.2% to -61.8%.

Going from `CCOc1ccc2oc(C(=O)NC3CCN(Cc4ccccc4)CC3)c(C)c2c1.Cl` to `Cc1c(C(=O)NC2CCN(Cc3ccccc3)C2)oc2c(Cl)cccc12` (centres unmarked), the “hERG current change (%, negative = inhibition) at 10uM” value falls from -15.1% to -71.8%.

Compared with `CCOC(=O)N1CCC(NC(=O)c2oc3c(F)cccc3c2C)CC1`, `O=C(NC1CCN(Cc2ccccc2)CC1)c1c(Cl)cccc1Cl` is higher in “hERG current change (%, negative = inhibition) at 10uM” value: -15.4% for the first, -10.7% for the second.

First: O=C(OCC(=O)c1cccs1)C1=COCCO1
Second: CC1CCN(CCOc2ccc(OCc3ccccc3)cc2)CC1.O=C(O)C(=O)O
The “hERG current change (%, negative = inhibition) at 10uM” value of the first is higher: 19.7% for the first, -70.9% for the second.

Going from `CC1CN(C(=O)/C(C#N)=C2\N=C(NC(=O)c3ccc(F)cc3)c3ccccc32)CC(C)O1` (centres unmarked) to `CC1CCN(CCCOc2ccc(OCc3ccccc3)cc2)CC1.O=C(O)C(=O)O`, the “hERG current change (%, negative = inhibition) at 10uM” value falls from 14.1% to -71.4%.

In the case of `CC1CCCN(Cc2ccc(OCc3ccccc3)cc2)C1` (centres unmarked), the “hERG current change (%, negative = inhibition) at 10uM” value is reported as -43.3%.
